Among the data in article PMC7819943, “Rice protein-binding microarrays: a tool to detect cis-acting elements near promoter regions in rice” are binding signal values, retold here.

Whole data set: some 68,000 sequences, median “fluorescence intensity (a.u.)” near 9,100, cut for the highest 2% near 16,000. This excerpt belongs to a sample that is enriched for the highest values.

OsWRKY34, sequence (Q0JBA9 entry or part of it): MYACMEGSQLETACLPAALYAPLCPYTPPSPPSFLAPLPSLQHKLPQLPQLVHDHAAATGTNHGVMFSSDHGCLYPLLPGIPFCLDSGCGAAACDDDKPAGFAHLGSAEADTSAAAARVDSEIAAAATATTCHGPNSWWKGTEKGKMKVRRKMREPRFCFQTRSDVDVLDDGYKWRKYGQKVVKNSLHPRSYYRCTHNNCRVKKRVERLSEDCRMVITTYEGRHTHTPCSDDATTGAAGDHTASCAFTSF

This test concerns the target OsWRKY34 (Oryza sativa, UniProt Q0JBA9 1-250). Description: protein-binding microarray (RPBM); PBS, 2% BSA, 51.3 ng/ul salmon testes DNA, 50 uM zinc acetate, 200 nM TF, 25 C, 1 h; high values mean tight binding. The following applies: protein: recombinant; tags: N-terminal polyhistidine and DsRed monomer fusion (pET32a); label: CyDye5-dUTP incorporated in the synthesized complementary strand; 3' TTTTT single-stranded linker to array surface; dsDNA, one strand shown. The procedure, abridged:
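Binding signal is defined as the fluorescence intensity of each feature in arbitrary units, read on an Axon 4000B scanner. Transcription factors with N-terminal polyhistidine and DsRed fusions came from E. coli BL21-CodonPlus and were purified on Ni–NTA. They were incubated at 200 nM for 1 h at 25 °C on a custom Agilent array that had been made double-stranded with Cy5-dUTP, with 50 µM zinc acetate present, and the array was washed.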
Regarding “CTACTTTCACTCCCACCCACCCGACACAGCCGGAGCGCGCCGGAGTCACCTAGTGCAG”, the binding signal was 8630 fluorescence intensity (a.u.).
To “TCTACTTTTCTCCACTCTTTTGCTATAGGGGCTGGGGTGGCGGAGTCACCTAGTGCAG” belongs 14200 fluorescence intensity (a.u.); to “GGCTCGCGGAGGGCGGGGCTGGGATGGTGGCGGATGGGAGCGGAGTCACCTAGTGCAG”, 10800 fluorescence intensity (a.u.).
Regarding “ACTTTATTGTTTTTCTTCTTATTTTATTTCTCTGTTCTTTCGGAGTCACCTAGTGCAG”, the binding signal was 10300 fluorescence intensity (a.u.).
To “GGGTGGGTGGGGCGGTGCTTTCCTGGAGATGGGAGAGTGGCGGAGTCACCTAGTGCAG” belongs 23000 fluorescence intensity (a.u.); to “ATCGTTTGGGGTCATTTTCTGCGGTTTGGTGGTGTTGTGCCGGAGTCACCTAGTGCAG”, 11100 fluorescence intensity (a.u.).
To “TTCACGTAACTTACTTGCTCTAATCGTCGGTGGCTGGATCCGGAGTCACCTAGTGCAG” belongs 9270 fluorescence intensity (a.u.); to “ACGAACGGTCAAACATGTGCTAAAAAGTCAACGGTGTCAACGGAGTCACCTAGTGCAG”, 15900 fluorescence intensity (a.u.); to “ATCTCCGTCGGTGGGGAAAAGGAGGTGGGGAGGGGAGGAGCGGAGTCACCTAGTGCAG”, 18800 fluorescence intensity (a.u.).
To “TTCTAAATTTGAAACGGTTTTATGACTTCTTTTCAGCGTTCGGAGTCACCTAGTGCAG” belongs 8520 fluorescence intensity (a.u.); to “AAATTTAAAGTAATTTGACTTTGAAAGTCAAAACTTGTAACGGAGTCACCTAGTGCAG”, 8600 fluorescence intensity (a.u.); to “ACGCTTACAACATGCGCATACACGCACACCCAATCCTATGCGGAGTCACCTAGTGCAG”, 11000 fluorescence intensity (a.u.).
Turning to “ATCCCCAGCCTCCAATACCGGTCCCGTGCTTGTTTTTCTTCGGAGTCACCTAGTGCAG”, the binding signal is 9470 fluorescence intensity (a.u.).
To “TCTCGGGCCGAAACGGTCAACGCGTTTACCGGTGGCATAACGGAGTCACCTAGTGCAG” belongs 17500 fluorescence intensity (a.u.); to “CAGGACTGCGTGCTCCTTCTCGTTGTTCCTTACTCACCTTCGGAGTCACCTAGTGCAG”, 9560 fluorescence intensity (a.u.).
On to “CTTTTCCATTTCCATGCATTCTTTGATCATCAAGTGATCACGGAGTCACCTAGTGCAG”, for which the binding signal is 12100 fluorescence intensity (a.u.).
To “TTGATTTTTTGTTGCAAAAGAATATTTTAATTCACTGCAACGGAGTCACCTAGTGCAG” belongs 24300 fluorescence intensity (a.u.); to “ATGCGGATCTGAGTGGTGGTGGTGGTGGACTGGTGGTTGCCGGAGTCACCTAGTGCAG”, 11000 fluorescence intensity (a.u.).
To “CGATCCCACCGACTCCCGGCCACCTCTGCTTCCCCGGCGACGGAGTCACCTAGTGCAG” belongs 9140 fluorescence intensity (a.u.).
To “TATATTTTCTTCTTCGTCACGATCGATGGGATTTTTATTTCGGAGTCACCTAGTGCAG” belongs 9040 fluorescence intensity (a.u.); to “CATGGGCTAATGTCCTTTTTTTATATATTTTTTTTGCCCTCGGAGTCACCTAGTGCAG”, 8990 fluorescence intensity (a.u.); to “TTATGCGTGACTTGTCTTTTTAATTTTTTAATAATTTTTTCGGAGTCACCTAGTGCAG”, 9370 fluorescence intensity (a.u.).
For the sequence “GGTTTGTTTGTCGTTCATGTGACGAGCGCATCCGTTTTCCCGGAGTCACCTAGTGCAG”, the binding signal is 9140 fluorescence intensity (a.u.).
To “GGGCAAGGGGAGCGGATGGGCGGGGAGGAGGCAGGCTGCGCGGAGTCACCTAGTGCAG” belongs 11600 fluorescence intensity (a.u.); to “CCCTCCTTCCCTTTTAGTGGGTCTGTTTTCTTGGAGCGCGCGGAGTCACCTAGTGCAG”, 8600 fluorescence intensity (a.u.); to “TAGGTGAGGGCGGTGCGCTTGTCGACGGGGTTGAAGGGGACGGAGTCACCTAGTGCAG”, 10700 fluorescence intensity (a.u.).
For “AGAACTAGAAGACCACACGCTGTCTCACTTGTTGCAAAATCGGAGTCACCTAGTGCAG”, the binding signal is 8050 fluorescence intensity (a.u.).
To “GATCCGCTCGCCCCGCCGCGCCGCCGACCATCGCCATCGCCGGAGTCACCTAGTGCAG” belongs 8410 fluorescence intensity (a.u.); to “CTCTCGACCACTTCCATTCCTTCCCGGGCTCGCCGCGCCGCGGAGTCACCTAGTGCAG”, 9780 fluorescence intensity (a.u.); to “CTCTTTTCTTTCTTTTCTTTTCCTTTCTTTTTCCTTTCTTCGGAGTCACCTAGTGCAG”, 8540 fluorescence intensity (a.u.).
To “GGGGCTGTTTGGTTTCCAGGGACTTATTCCAAGTCCCTGTCGGAGTCACCTAGTGCAG” belongs 9750 fluorescence intensity (a.u.); to “GCTTGGTCCATACCTTGTTTTCCTATCATCCACTGTCAATCGGAGTCACCTAGTGCAG”, 9390 fluorescence intensity (a.u.); to “GTGTGTGCTGTGGTGGAGAGGAGAAAGGGAGGAAGAAGAGCGGAGTCACCTAGTGCAG”, 8140 fluorescence intensity (a.u.).
To “CGAGACCGACTGATGCTACAACTTCTGTCCTTGCTCCGGCCGGAGTCACCTAGTGCAG” belongs 8620 fluorescence intensity (a.u.); to “TATATATATTTATCACCGGTTTATTTTGGTCTGGTCTTTTCGGAGTCACCTAGTGCAG”, 13000 fluorescence intensity (a.u.); to “CTTATCTCTCTCGTTTTCCACGCACACGTTTTTCAAACCGCGGAGTCACCTAGTGCAG”, 8940 fluorescence intensity (a.u.).
Regarding “GGAGATCTTATACCCGATTTTACTGTTGAGGATTGTGACTCGGAGTCACCTAGTGCAG”, the binding signal was 8640 fluorescence intensity (a.u.).
To “GATACCGTTGACTTTTTAGCACATATTTGACCGTTCGTCTCGGAGTCACCTAGTGCAG” belongs 39400 fluorescence intensity (a.u.).
As for “ACTGCTAATTCGTCTATTTTGTACCACTTTCTCTATTTTTCGGAGTCACCTAGTGCAG”, the binding signal is 16500 fluorescence intensity (a.u.).
To “AAATCTGTAGCCCGCTGCTTTTCTCTCTCCTTATTTATCTCGGAGTCACCTAGTGCAG” belongs 11200 fluorescence intensity (a.u.); to “ACGCCATTGACTTTTTAGCAGATGTTTGACCGTTCGTTTTCGGAGTCACCTAGTGCAG”, 20700 fluorescence intensity (a.u.).
To “TGGGAGTGTTGTTATTCTCGTGCGCGTTGTGGTTAGTGGGCGGAGTCACCTAGTGCAG” belongs 9630 fluorescence intensity (a.u.); to “TGGTTTGCATCTCTTCTTGCTCTTTGGAGGATTTACTACTCGGAGTCACCTAGTGCAG”, 9510 fluorescence intensity (a.u.); to “ACTGTGATACATTCTACATAATTTATTCATTTATTTGCATCGGAGTCACCTAGTGCAG”, 8900 fluorescence intensity (a.u.).
Consider “CTCCTCTTCTTCTCTTCTCCTTCGTTGGGCGTGGGCGTCGCGGAGTCACCTAGTGCAG”, for which the binding signal is 12400 fluorescence intensity (a.u.).
To “TAGGTAGGGTGGTGGCGGGCGGGCTCCCGCAGCCAGTGGCCGGAGTCACCTAGTGCAG” belongs 11100 fluorescence intensity (a.u.).
